# Compounds with a hit are over-represented: about 3.1% of the library has one in this group of screens.
# Tau FP inhib: qHTS for Inhibitors of Tau Fibril Formation, Fluorescence Polarization; actives 0.39% (n = 280,000); Microtubule-associated protein tau (Homo sapiens), P10636; K18 P301L tau heparin fibrillization, Alexa594 FP, 6 h; Potency, µM (titrated, usually from 57.7 µM), inactives show at the top dose activity, negative = inhibition, usual class: inhibitors; also: nearly all actives have a fitted effect of over 55% in size
# Target sequence (P10636 561-689 P618L limits assumed): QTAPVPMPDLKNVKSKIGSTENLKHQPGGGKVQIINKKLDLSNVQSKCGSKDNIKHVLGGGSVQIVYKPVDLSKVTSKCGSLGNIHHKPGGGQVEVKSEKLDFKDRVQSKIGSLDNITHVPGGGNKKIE
#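 Human tau K18 […] P301L fragment, 15 uM unlabeled plus 0.24 uM Alexa 594-labeled tau (final), with compound and 20 uM heparin in 100 mM sodium acetate pH 7; 6 hr at 37 C, then Alexa 594 FP read.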
# TRb SRC2 PPI: qHTS for Inhibitors of the Interaction of Thyroid Hormone Receptor and Steroid Receptor Coregulator 2; Potency, µM (series often up to 106 µM), without a hit: top-dose activity change, negative = inhibition, most hits filed as inhibitors; AID 1469, 2008; actives 0.065% (n = 280,000); TRbeta-SRC2 peptide binding, fluorescence polarization; receptor liganded with 1 µM T3;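 also: plate controls were bound peptide for no effect and peptide without receptor for full effect; nearly all actives have a fitted effect of over 50% in size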
#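 Decrease in fluorescence polarization of 20 nM Texas Red SRC2 coactivator peptide flagged inhibition of its binding to 0.6 uM TRb LBD; 1 uM T3 included, incubation 5 hr, ex 555/em 632 nm.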
# TR SRC2 fluor cs: Total Fluorescence Counterscreen for Inhibitors of the Interaction of Thyroid Hormone Receptor and Steroid Receptor Coregulator 2 | TRb/SRC2 Texas Red total fluorescence interference | Potency, µM (series often up to 106 µM), inactives show at the highest dose fluorescence change, negative = quenching | actives 0.29% (n = 280,000) | AID 1479, 2009; active = well fitted curve in either direction with a large enough effect; inconclusive = small, poorly fitted or top-dose-only effect
#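 Human TRβ ligand-binding domain (0.6 uM) and Texas Red SRC2 peptide (20 nM) in Tris buffer with 1 uM T3 and 5% DMSO were incubated with pinned compound for 5 hr at ambient temperature. Total fluorescence was computed as S + 2P (555/632 nm).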
# RGS12 GoLoco inh: qHTS Assay for Inhibitors of RGS12 GoLoco Motif Activity (Red Fluorophore) | actives 0.44% (n = 230,000) | Potency, µM (highest dose often 61.6 µM), for inactives: at the highest dose activity, negative = inhibition, most hits filed as inhibitors | Gai1:RGS12 GoLoco peptide FP, rhodamine, 10 min; active = well fitted inhibition curve with a large enough effect, not every such curve was filed as active; inactive = no such curve, though single readings can be large or run the other way; also: nearly all actives have a fitted effect of over 30% in size
# Target sequence (P63096 whole entry, looked up): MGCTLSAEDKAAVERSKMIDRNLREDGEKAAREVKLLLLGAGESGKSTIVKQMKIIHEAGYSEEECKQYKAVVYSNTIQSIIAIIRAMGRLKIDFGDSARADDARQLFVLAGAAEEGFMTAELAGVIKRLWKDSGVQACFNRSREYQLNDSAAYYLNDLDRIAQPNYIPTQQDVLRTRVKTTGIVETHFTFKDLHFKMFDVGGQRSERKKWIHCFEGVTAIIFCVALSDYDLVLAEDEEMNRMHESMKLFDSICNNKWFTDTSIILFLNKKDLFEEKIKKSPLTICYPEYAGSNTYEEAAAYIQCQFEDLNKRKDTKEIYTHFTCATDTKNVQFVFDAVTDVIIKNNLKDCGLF
# Tau fluor cs: Counterscreen qHTS for Inhibitors of Tau Fibril Formation, Fluorescence Polarization; actives 0.93% (n = 280,000); Potency, µM (titrated, usually from 57.7 µM), for inactives: top-dose activity change, negative = decrease; tau K18 P301L Alexa594 fluorescence, heparin fibrillization; also: nearly all actives have a fitted effect of over 55% in size
#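 Human tau K18 P301L (15 uM unlabeled, 0.24 uM Alexa 594-labeled) in 100 mM sodium acetate pH 7 with 20 uM heparin, 6 hr at 37 C. ThT 30 uM added, 1 hr ambient; Alexa 594 FP and total fluorescence read at 555/632 nm.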
# Tau fibril ThT: qHTS for Inhibitors of Tau Fibril Formation, Thioflavin T Binding; actives 2.1% (n = 270,000); Microtubule-associated protein tau (Homo sapiens), P10636; Potency, µM (highest dose often 57.4 µM), for inactives: at the highest dose activity, negative = inhibition, most hits filed as inhibitors; AID 1460, 2008; recombinant tau K18 P301L (four-repeat tau fragment), heparin-induced fibrillization, ThT fluorescence; also: nearly all actives have a fitted effect of over 55% in size
#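 In this qHTS, human K18 P301L tau is incubated with compound and heparin for 6 hr at 37 C, and Thioflavin T fluorescence then reports fibril load.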
# * marks the source's active call; other numbers are inactive results; ? = inconclusive; nt = no result shown; [ ] = another dose, or the depositor's remark. Unless noted, calls follow the shape of the dose curve; as a rule, active = well fitted curve in the direction sought with a large enough effect; inconclusive = small, poorly fitted or top-dose-only effect, or another doubt; inactive = no such curve, though single readings can be large; an effect the other way counts as inactive or inconclusive. Unless noted, % is scaled to controls: 0 for no effect and ±100 for the full control effect; potency is read from the fitted curve at half-maximal effect.
SMILES,Tau FP inhib,TRb SRC2 PPI,TR SRC2 fluor cs,RGS12 GoLoco inh,Tau fluor cs,Tau fibril ThT
Cc1ccc(NC(=O)CSc2nc3ccc(NC(=O)c4cccs4)cc3s2)c(C)c1,17.8µM*,12.0%,?,nt,?,-9.7%
Oc1ccc(-c2cnns2)c(O)c1,-5.4%,-3.1%,-2.6%,1.26µM*,-9.9%,?
COc1ccc2ccc3c(c2c1)N=CC1(O3)N(C)c2ccccc2C1(C)C (centres undefined),22.4µM*,28.2µM*,?,-19.6%,?,10µM*
COc1ccccc1NC(=O)C1=C(C)NC(=O)NC1c1ccccc1[N+](=O)[O-] (centres undefined),-14.6%,-5.0%,-3.1%,-18.6%,-23.1%,?
COc1ccc(Nc2nc(-c3cccc([N+](=O)[O-])c3)nc3ccccc23)c(OC)c1,?,-2.2%,-5.5%,11.3%,?,-3.6%
CCN(CC)CCCN1C(=O)C(O)=C(C(=O)c2ccco2)C1c1cc(OC)ccc1OC (centres undefined),-3.7%,5.1%,3.0%,-6.7%,-1.4%,-4.0%
COc1cc([N+](=O)[O-])cc(/C=N/NC(=O)c2cc(C)nc3ccccc23)c1O,-8.3%,3.5%,-4.5%,9.4%,-22.2%,14.1µM*
CCOc1ccc(-c2nc(-c3ccccc3)c(-c3ccccc3)[nH]2)cc1OCC,?,-4.9%,4.6%,nt,?,-7.2%
O=C(CNC(=O)c1ccccc1)OCc1nnc(-c2ccc(Cl)cc2)o1,-6.7%,2.2%,-4.0%,0.3%,-12.6%,-16.2%
O=C(N/N=C/c1ccc(N2CCOCC2)cc1)c1ccc(O)cc1,8.8%,2.5%,-2.0%,32.0%,-20.8%,5.01µM*
Cc1n[nH]c(C)c1Sc1ccccc1N=Cc1cc([N+](=O)[O-])ccc1O,1.0%,1.5%,1.1%,-6.8%,-8.1%,-19.8%
Cn1cccc1-c1nc2ccc(NC(=O)c3cccs3)cc2[nH]1,6.5%,-8.0%,-5.3%,8.9%,?,11.2µM*
COc1cccc(Nc2ccc(Nc3cccc(OC)c3)nn2)c1,8.8%,-2.2%,-4.9%,7.9%,12.6µM*[quencher],?
CC(C)c1ccc(NC(=O)c2ccc(F)c(S(=O)(=O)N3CCCC3)c2)cc1,-10.6%,7.6%,0.0%,nt,-9.1%,?
Cc1ccc(NC(=O)CSc2nnc(-c3ccco3)c(-c3ccco3)n2)cc1,?,1.2%,?,10.8%,?,7.94µM*
COc1ccccc1-c1cc(=O)c2cc(O)ccc2o1,-7.1%,-1.9%,-1.4%,3.2%,-15.2%,-17.6%
CCC(Sc1nc(C)cc(C)n1)C(=O)NC1=NN=C(c2ccc(C)cc2)CS1 (centres undefined),?,-2.5%,-6.0%,5.5%,-17.5%,31.6µM*
O=S(=O)(O)c1cc(O)c2c(N=Nc3ccc(Nc4ccccc4)c4c(S(=O)(=O)O)cccc34)cc(S(=O)(=O)O)cc2c1,nt,15.2%,20µM*[quencher],nt,nt,nt
O=C(/C=C/c1cc([N+](=O)[O-])ccc1OC(F)F)Nc1cccc2ccccc12,8.7%,3.1%,1.0%,4.5%,?,-16.7%
C[C@@H]1CC[C@H](O)/C=C/C(=O)O[C@H](C)CC[C@H](O)/C=C/C(=O)O1,-5.3%,5.2%,1.7%,1.0%,2.3%,-5.9%
Nc1ccc(Oc2ccc3c(c2)OCO3)cc1,11.8%,-9.1%,-0.3%,11.8%,-5.9%,1.8%
COc1ccc(CC(C)NS(=O)(=O)c2ccc3c(c2)CCN3S(C)(=O)=O)cc1OC (centres undefined),0.5%,-4.9%,7.08µM*[quencher],nt,-2.7%,1.4%
